The test has as its target Pro-neuregulin-1, membrane-bound isoform (Homo sapiens) (UniProt Q02297). Nature of the test: NRG1 binders on small-molecule microarrays, primary screen, psychiatric disease protein project, biochemical, small-molecule microarray, fluorescence 635/667 (AID 1075).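 Also: score combines 667 nm spot fluorescence with signal to noise.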 As to conditions: NRG1 binding, 635 nm fluorescence, higher = more signal.
Chain of Pro-neuregulin-1, membrane-bound isoform (Homo sapiens) (Q02297 whole entry, looked up, canonical isoform): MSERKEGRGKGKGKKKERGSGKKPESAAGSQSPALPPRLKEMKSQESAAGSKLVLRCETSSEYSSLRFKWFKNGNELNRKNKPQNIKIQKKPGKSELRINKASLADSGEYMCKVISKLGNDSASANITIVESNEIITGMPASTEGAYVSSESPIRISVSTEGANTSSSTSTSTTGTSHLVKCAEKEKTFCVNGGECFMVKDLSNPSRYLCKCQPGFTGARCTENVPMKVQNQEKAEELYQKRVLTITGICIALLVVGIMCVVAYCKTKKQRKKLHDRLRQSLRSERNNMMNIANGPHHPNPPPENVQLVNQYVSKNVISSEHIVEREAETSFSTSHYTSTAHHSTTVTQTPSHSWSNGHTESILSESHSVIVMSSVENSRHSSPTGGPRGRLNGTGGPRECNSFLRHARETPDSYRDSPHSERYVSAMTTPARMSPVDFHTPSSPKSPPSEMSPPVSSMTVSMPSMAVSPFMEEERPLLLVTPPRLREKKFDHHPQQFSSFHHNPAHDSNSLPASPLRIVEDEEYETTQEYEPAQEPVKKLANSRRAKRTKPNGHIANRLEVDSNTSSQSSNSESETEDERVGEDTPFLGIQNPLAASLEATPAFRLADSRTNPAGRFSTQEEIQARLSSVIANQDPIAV
Take `CCCC1(C(=O)OC)C=C2C(=C(C)C(=O)C2C)CN1` (stereo not given): the composite z-score was -0.74.
On to `COc1cc(NN2C(C(O)c3ccco3)C=CC3C(=O)N(C)C(=O)C32)cc(OC)c1OC` (stereo not given), for which the composite z-score came to 1.4.
For `CCCNC(=O)[C@@H]1c2ccccc2C(=O)N(Cc2ccc(OC(F)(F)F)cc2)[C@H]1c1ccc(CO)cc1`, the composite z-score turned out to be 0.33.
The result for `C=CC[C@@H](OC(=O)Nc1ccc(OC)cc1)c1ccc(O)c(F)c1` reads 0.952.
`CCCC[C@@H](O)C1=C(COC)C[C@H]2C(=O)N(Cc3ccccc3)C(=O)[C@H]2[C@H]1CO` displayed a composite z-score of 0.179.
The result for `CC(C)NC(=O)[C@@]1(c2ccc([N+](=O)[O-])cc2)CC(=O)N(C2CCCCC2)[C@@H]1c1ccc(CO)cc1` reads 1.69; that for `CC1CC/C=C\[C@H]2OC34C=CCN(c5ccc(Cl)cc5)C(=O)[C@H]3N(C(C)CO)C(=O)[C@]4(C)C2C(=O)O1` (stereo not given in full), -0.154; that for `COc1cc2c(cc1O)C(C1CC1)N(Cc1cccc(OC(F)(F)F)c1)CC2` (stereo not given), 1.39.
Turning to `CC(c1ccccc1)C(O)C1C=CC2C(=O)N(C)C(=O)C2N1Nc1ccccc1` (stereo not given), the composite z-score is 1.43.
In turn, `CCOC(=O)C1=CC[C@@H](c2ccccc2F)N(S(=O)(=O)c2ccc(C)cc2)[C@H]1c1ccccc1` had a composite z-score of 0.65.

For the origin of these results see PubChem BioAssay.
